# Data: article PMC5540273 (PLoS ONE, 2017)
# Values joined by “and” are separate entries in the source; they are usually repeats but may differ in a detail not shown here. Identical values can stand only once. Like-named read-outs stand apart in the source and are kept apart here.
# Experiments:
# MERTK = details: concentration: 1 μM, replicates: in singlicate; n = 1
# MET = details: concentration: 1 μM, replicates: in singlicate; n = 1
# MINK = test system: T1, MINK; details: concentration: 1 μM, replicates: in singlicate, n = 1
# T1 construct: gene MINK1
# MKK7 = details: concentration: 1 μM, replicates: in singlicate, n = 1
# MKNK1 = details: concentration: 1 μM, replicates: in singlicate; n = 1
# MKNK2 = details: concentration: 1 μM, replicates: in singlicate, n = 1
# MLCK = test system: T2, MLCK; details: concentration: 1 μM, replicates: in singlicate; n = 1
# T2 construct: gene MYLK3
# MLK1 = test system: T3, MLK1; details: concentration: 1 μM, replicates: in singlicate; n = 1
# T3 construct: gene MAP3K9
# MLK2 = details: concentration: 1 μM, replicates: in singlicate, n = 1
# MLK3 = details: concentration: 1 μM, replicates: in singlicate, n = 1
# MRCKA = details: concentration: 1 μM, replicates: in singlicate, n = 1
# MRCKB = test system: T4, MRCKB; details: concentration: 1 μM, replicates: in singlicate; n = 1
# T4 construct: gene CDC42BPB
# MST1R = details: concentration: 1 μM, replicates: in singlicate, n = 1
# MST1 = test system: T5, MST1; details: concentration: 1 μM, replicates: in singlicate; n = 1
# T5 construct: gene STK4
# MST2 = test system: T6, MST2; details: concentration: 1 μM, replicates: in singlicate, n = 1
# T6 construct: gene STK3
# MST3 = test system: T7, MST3; details: concentration: 1 μM, replicates: in singlicate; n = 1
# T7 construct: gene STK24
# MST4 = details: concentration: 1 μM, replicates: in singlicate; n = 1
# MTOR = details: concentration: 1 μM, replicates: in singlicate, n = 1
# MUSK = details: concentration: 1 μM, replicates: in singlicate; n = 1
# MYLK2 = details: concentration: 1 μM, replicates: in singlicate; n = 1
# 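Further: KINOMEscan kinase panel screen.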
structure (smiles),measurement,setting,value
Cl.Fc1ccccc1COc1ccc(Nc2ncnc3ccc(-c4nnc(C(F)(F)F)o4)cc23)cc1Cl [GW424170],%Inh,MERTK,10%
same,%Inh,MET,0%
same,%Inh,MINK,0%
same,%Inh,MKK7,0%
same,%Inh,MKNK1,0%
same,%Inh,MKNK2,0%
same,%Inh,MLCK,0%
same,%Inh,MLK1,0%
same,%Inh,MLK2,0%
same,%Inh,MLK3,3%
same,%Inh,MRCKA,7%
same,%Inh,MRCKB,0%
same,%Inh,MST1R,18%
same,%Inh,MST1,0%
same,%Inh,MST2,0%
same,%Inh,MST3,0%
same,%Inh,MST4,0%
same,%Inh,MTOR,0%
same,%Inh,MUSK,0%
same,%Inh,MYLK2,0%
Cc1cccc(-c2nc(Nc3ccc4[nH]nnc4c3)c3ccccc3n2)n1 [GW867587],%Inh,MERTK,19%
same,%Inh,MET,0%
same,%Inh,MINK,0%
same,%Inh,MKK7,0%
same,%Inh,MKNK1,8%
same,%Inh,MKNK2,0%
same,%Inh,MLCK,0%
same,%Inh,MLK1,0%
same,%Inh,MLK2,0%
same,%Inh,MLK3,0%
same,%Inh,MRCKA,0%
same,%Inh,MRCKB,2%
same,%Inh,MST1R,0%
same,%Inh,MST1,0%
same,%Inh,MST2,0%
same,%Inh,MST3,0%
same,%Inh,MST4,0%
same,%Inh,MTOR,5%
same,%Inh,MUSK,2%
same,%Inh,MYLK2,0%
C[C@@H]1CCN(C(=O)CO)C[C@@H]1N(C)c1ncnc2[nH]ccc12,%Inh,MERTK,0%
same,%Inh,MET,0%
same,%Inh,MINK,0%
same,%Inh,MKK7,0%
same,%Inh,MKNK1,0%
same,%Inh,MKNK2,0%
same,%Inh,MLCK,14%
same,%Inh,MLK1,0%
same,%Inh,MLK2,35%
same,%Inh,MLK3,8%
same,%Inh,MRCKA,0%
same,%Inh,MRCKB,100%
same,%Inh,MST1R,21%
same,%Inh,MST1,12%
same,%Inh,MST2,0%
same,%Inh,MST3,11%
same,%Inh,MST4,0%
same,%Inh,MTOR,55%
same,%Inh,MUSK,0%
same,%Inh,MYLK2,2%
Clc1cc(Nc2ncnc3cc[nH]c23)ccc1OCc1ccccn1,%Inh,MERTK,0%
same,%Inh,MET,4%
same,%Inh,MINK,33%
same,%Inh,MKK7,5%
same,%Inh,MKNK1,35%
same,%Inh,MKNK2,22%
same,%Inh,MLCK,0%
same,%Inh,MLK1,0%
same,%Inh,MLK2,2%
same,%Inh,MLK3,0%
same,%Inh,MRCKA,0%
same,%Inh,MRCKB,8%
same,%Inh,MST1R,37%
same,%Inh,MST1,12%
same,%Inh,MST2,48%
same,%Inh,MST3,28%
same,%Inh,MST4,0%
same,%Inh,MTOR,0%
same,%Inh,MUSK,13%
same,%Inh,MYLK2,11%
COc1ccc(-c2nc3n(c2-c2ccncc2)CCC3)cc1 [SKF-104493],%Inh,MERTK,0%
same,%Inh,MET,0%
same,%Inh,MINK; 1 µM,5% and 19%
same,%Inh,MKK7; 1 µM,14% and 19%
same,%Inh,MKNK1,0%
same,%Inh,MKNK2; 1 µM,19% and 0%
same,%Inh,MLCK,0%
same,%Inh,MLK1,0%
same,%Inh,MLK2; 1 µM,0% and 4%
same,%Inh,MLK3; 1 µM,9% and 24%
same,%Inh,MRCKA; 1 µM,0% and 2%
same,%Inh,MRCKB,0%
same,%Inh,MST1R; 1 µM,19% and 14%
same,%Inh,MST1,0%
same,%Inh,MST2; 1 µM,4% and 16%
same,%Inh,MST3,0%
same,%Inh,MST4,0%
same,%Inh,MTOR; 1 µM,0% and 11%
same,%Inh,MUSK,3%
same,%Inh,MYLK2,0%
O=c1cc(N2CCOCC2)nc2n(Cc3cccc(Cl)c3)ccn12 [GSK2296823],%Inh,MERTK,15%
same,%Inh,MET,0%
same,%Inh,MINK,0%
same,%Inh,MKK7,12%
same,%Inh,MKNK1,0%
same,%Inh,MKNK2,15%
same,%Inh,MLCK,0%
same,%Inh,MLK1,0%
same,%Inh,MLK2,19%
same,%Inh,MLK3,0%
same,%Inh,MRCKA,7%
same,%Inh,MRCKB,16%
same,%Inh,MST1R,17%
same,%Inh,MST1,0%
same,%Inh,MST2,11%
same,%Inh,MST3,0%
same,%Inh,MST4,0%
same,%Inh,MTOR,62%
same,%Inh,MUSK,11%
same,%Inh,MYLK2,2%
CSc1nn2c(=O)cc(N3CCOCC3)nc2n1Cc1cccc(Cl)c1Cl [GSK2347225],%Inh,MERTK,40%
same,%Inh,MET,0%
same,%Inh,MINK,21%
same,%Inh,MKK7,0%
same,%Inh,MKNK1,20%
same,%Inh,MKNK2,2%
same,%Inh,MLCK,13%
same,%Inh,MLK1,0%
same,%Inh,MLK2,4%
same,%Inh,MLK3,11%
same,%Inh,MRCKA,29%
same,%Inh,MRCKB,4%
same,%Inh,MST1R,59%
same,%Inh,MST1,6%
same,%Inh,MST2,0%
same,%Inh,MST3,4%
same,%Inh,MST4,0%
same,%Inh,MTOR,28%
same,%Inh,MUSK,16%
same,%Inh,MYLK2,15%
CCc1nc(-c2cccc(N(C)S(=O)(=O)c3ccccc3)c2)c(-c2ccnc(Nc3ccc(N4CCN(C(C)=O)CC4)nc3)n2)s1 [GSK1645895],%Inh,MERTK,11%
same,%Inh,MET,0%
same,%Inh,MINK,18%
same,%Inh,MKK7,0%
same,%Inh,MKNK1,0%
same,%Inh,MKNK2,6%
same,%Inh,MLCK,0%
same,%Inh,MLK1,0%
same,%Inh,MLK2,0%
same,%Inh,MLK3,0%
same,%Inh,MRCKA,0%
same,%Inh,MRCKB,0%
same,%Inh,MST1R,40%
same,%Inh,MST1,3%
same,%Inh,MST2,16%
same,%Inh,MST3,15%
same,%Inh,MST4,0%
same,%Inh,MTOR,2%
same,%Inh,MUSK,1%
same,%Inh,MYLK2,0%
Nc1nccc2scc(-c3ccc4c(c3)CCN4C(=O)Cc3cc(F)ccc3F)c12 [GSK2587663],%Inh,MERTK,0%
same,%Inh,MET,0%
same,%Inh,MINK,18%
same,%Inh,MKK7,0%
same,%Inh,MKNK1,0%
same,%Inh,MKNK2,4%
same,%Inh,MLCK,4%
same,%Inh,MLK1,0%
same,%Inh,MLK2,0%
same,%Inh,MLK3,15%
same,%Inh,MRCKA,15%
same,%Inh,MRCKB,0%
same,%Inh,MST1R,35%
same,%Inh,MST1,8%
same,%Inh,MST2,3%
same,%Inh,MST3,15%
same,%Inh,MST4,0%
same,%Inh,MTOR,4%
same,%Inh,MUSK,10%
same,%Inh,MYLK2,0%
COC(=O)c1c(-c2ccccc2)c2cc(Cl)ccc2c(=O)n1Cc1ccc(S(C)(=O)=O)cc1,%Inh,MERTK,8%
same,%Inh,MET,0%
same,%Inh,MINK,0%
same,%Inh,MKK7,0%
same,%Inh,MKNK1,0%
same,%Inh,MKNK2,0%
same,%Inh,MLCK,0%
same,%Inh,MLK1,0%
same,%Inh,MLK2,0%
same,%Inh,MLK3,4%
same,%Inh,MRCKA,0%
same,%Inh,MRCKB,0%
same,%Inh,MST1R,24%
same,%Inh,MST1,1%
same,%Inh,MST2,18%
same,%Inh,MST3,7%
same,%Inh,MST4,0%
same,%Inh,MTOR,0%
same,%Inh,MUSK,0%
same,%Inh,MYLK2,0%
NC(=O)c1sc(-n2cnc3ccccc32)cc1OCc1ccccc1F [GSK1024306],%Inh,MERTK,32%
same,%Inh,MET,20%
same,%Inh,MINK,1%
same,%Inh,MKK7,0%
same,%Inh,MKNK1,10%
same,%Inh,MKNK2,0%
same,%Inh,MLCK,0%
same,%Inh,MLK1,9%
same,%Inh,MLK2,0%
same,%Inh,MLK3,7%
same,%Inh,MRCKA,17%
same,%Inh,MRCKB,0%
same,%Inh,MST1R,9%
same,%Inh,MST1,0%
same,%Inh,MST2,0%
same,%Inh,MST3,0%
same,%Inh,MST4,0%
same,%Inh,MTOR,19%
same,%Inh,MUSK,0%
same,%Inh,MYLK2,7%
